Experimental data: article PMC4336329 (PLoS ONE, 2015)
The whole screen tested about 310,000 compounds, of which about 14,000 (4.5%) showed an effect of 50% or more. The effect is printed as a negative number. The sample as a whole holds a higher share of strong results than the screen did.

Target: human ether-à-go-go-related gene (hERG) potassium channel (human, UniProt Q12809)
Experiment: primary screen, population patch clamp on CHO cells stably expressing hERG; higher = less effect of the substance
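Further: peak tail current of the secondary pulse compared with the same well before compound.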

human ether-à-go-go-related gene (hERG) potassium channel, sequence (Q12809 whole entry, looked up): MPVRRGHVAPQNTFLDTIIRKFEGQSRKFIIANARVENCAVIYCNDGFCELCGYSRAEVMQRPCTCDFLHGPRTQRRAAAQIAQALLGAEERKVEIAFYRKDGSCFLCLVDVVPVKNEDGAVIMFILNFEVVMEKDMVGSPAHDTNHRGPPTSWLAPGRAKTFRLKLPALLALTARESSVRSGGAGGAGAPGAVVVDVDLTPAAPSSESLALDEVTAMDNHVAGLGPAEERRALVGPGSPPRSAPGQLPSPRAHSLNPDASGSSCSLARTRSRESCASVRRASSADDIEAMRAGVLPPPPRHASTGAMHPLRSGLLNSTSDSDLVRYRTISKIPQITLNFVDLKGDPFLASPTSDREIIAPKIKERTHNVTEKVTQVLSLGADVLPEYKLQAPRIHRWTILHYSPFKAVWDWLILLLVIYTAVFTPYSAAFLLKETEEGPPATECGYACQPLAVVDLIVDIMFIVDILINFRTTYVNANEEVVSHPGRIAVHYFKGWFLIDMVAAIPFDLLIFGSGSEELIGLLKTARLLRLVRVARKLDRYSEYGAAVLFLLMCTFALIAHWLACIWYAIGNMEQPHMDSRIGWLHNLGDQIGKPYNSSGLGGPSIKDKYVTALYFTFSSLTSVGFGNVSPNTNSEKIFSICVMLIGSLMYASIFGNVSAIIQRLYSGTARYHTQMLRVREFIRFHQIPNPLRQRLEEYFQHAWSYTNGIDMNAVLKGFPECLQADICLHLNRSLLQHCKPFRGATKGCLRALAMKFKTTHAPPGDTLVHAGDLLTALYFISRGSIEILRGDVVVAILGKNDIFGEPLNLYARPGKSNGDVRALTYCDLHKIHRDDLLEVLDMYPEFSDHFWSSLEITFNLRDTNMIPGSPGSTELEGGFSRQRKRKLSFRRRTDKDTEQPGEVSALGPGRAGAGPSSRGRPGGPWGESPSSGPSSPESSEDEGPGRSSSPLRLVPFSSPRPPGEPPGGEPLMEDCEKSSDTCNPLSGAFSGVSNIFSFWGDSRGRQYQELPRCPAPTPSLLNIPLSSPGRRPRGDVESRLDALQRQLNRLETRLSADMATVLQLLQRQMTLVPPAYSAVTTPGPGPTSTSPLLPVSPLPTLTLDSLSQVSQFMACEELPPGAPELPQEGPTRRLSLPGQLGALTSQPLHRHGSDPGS

Row | SMILES | hERG current change (%, negative = inhibition) at 10uM [%]
1 | O=C(O)Cn1c(=O)c2c3c(sc2n(Cc2ccc(F)cc2)c1=O)CCCC3 | 17.9
2 | CCC(=O)Nc1ccc(NC(=S)NC(=O)c2cc3ccccc3o2)cc1 | 7.15
3 | COc1ccc(OC)c2[nH]c(=O)c(CCNC(=O)C(=O)c3c(C)[nH]c4ccccc34)cc12 | -1.04
4 | CSCCC(NC(=O)c1ccc(Cl)cc1)C(=O)OCC(=O)N1CCCC1=O (stereo not drawn) | -2.69
5 | Cc1[nH]c2c(Cl)cccc2c(=O)c1CN1CCCC1 | -10.6
6 | CC(NC(=O)/C=C/c1ccco1)c1nc2ccccc2n1Cc1ccccc1F (stereo not drawn) | 0.704
7 | CCOC(=O)c1ccc2c(c1)n(CC)c(/C=C/N(C)c1ccccc1)[n+]2CC.[I-] | -74.3
8 | CC(C)N1C(=O)CCC1C(=O)NCCc1ccccc1 (stereo not drawn) | -6.11
9 | CCC(=NC1CCN(Cc2ccccc2)CC1)c1c(O)[nH]c(=O)[nH]c1=O | -52.4
10 | CCCCC/C=C/C1=CC(=O)C[C@H](c2ccc(Cl)cc2)C1 | -47.4
11 | CCC(C)NC(=O)C(=O)NCc1ccccn1 (stereo not drawn) | 14.6
12 | O=C(Nc1ccnn1C1CCN(Cc2ccccc2OC(F)F)CC1)c1cccc(F)c1 | -52.4
13 | O=C(COC(=O)c1ccccc1O)Nc1ccc(OC(F)F)cc1 | 2.74
14 | CCN(CC)CCn1c2c(c(SCC(=O)Nc3ccccc3Cl)nc1=O)CCCC2 | -55.6
15 | O=C(O)C1=C[C@@H](c2coc3ccccc3c2=O)C[C@@H](OCCCCO)O1 | 22.8
16 | Cc1ccc(C(=O)NCCCNC(=O)c2ccccn2)cc1 | 5.5
17 | O=C(Nc1ccnn1C1CCN(Cc2ccccc2OCCO)CC1)c1cccc(F)c1 | -34.8
18 | O=C1NC2NC(=O)N([N+](=O)[O-])C2N1 (stereo not drawn) | 14.6
19 | CCOC(=O)c1c(C)oc2ccc(OC(=O)c3cccs3)cc12 | -5.96
20 | O=[N+]([O-])c1ccc(OCC(O)CN(CCO)CCO)cc1 (stereo not drawn) | -54.8
21 | CN(CC(=O)Nc1ccccc1Br)C(=O)CN(C)C1CCCCC1 | 7.12
22 | CC(=O)c1ccc(N2CCN(C(=O)C3(S(=O)(=O)c4ccc(Cl)cc4)CC3)CC2)cc1 | -51.8
23 | Cc1ccc(C(=O)NCCCn2ccnc2)cc1[N+](=O)[O-] | 4.53
24 | CCOC(=O)c1ccc(NC(=O)c2sc3nc4n(c(=O)c3c2C)CCC4)cc1 | 8.82
25 | CC(=O)Nc1ccc(NC(=O)C2CC(=O)Nc3nc4ccccc4n32)cc1 (stereo not drawn) | 24.6
26 | CCn1c(=O)[nH]c(=O)c2c(N)c(C(=O)c3ccccc3OC)sc21 | -15.2
27 | O=S1(=O)N=C(N(Cc2cccs2)c2ccc(O)cc2)c2ccccc21 | -39.1
